# Data: PubChem BioAssay AID1520 (The Scripps Research Institute Molecular Screening Center, 2009)
# The other results are listed elsewhere or left out. Activity calls are given as the source filed them.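 The calls were made as follows: active = cell growth inhibition above the hit limit set in the earlier mutant JAK2 cell screen (cut at about 27% in these data); inactive = the rest.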
# Test: parental Ba/F3 cell viability inhibition, counter-screen for JAK2V617F inhibitor project, murine pro-B, CellTiter-Glo luminescence (AID 1520);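 also: plate controls were DMSO-treated cells for no effect and JAK Inhibitor I control wells for full effect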
# Conditions: at 5.6 µM, stronger effect = higher value
smiles,measurement,value
CN(C)CC1Oc2ccccc2OC1(O)c1ccccc1 (stereo unspecified),inhibition,34.6% (active)
